Source: the supplement of paper PMC10849652
About 7,900 targets were measured; listed, in parts, are those with a hit and a random draw of the rest. About 0.6% of all pairs of compound and target were hits.

Experiments:
Assay in all cases: log2 fold change, soluble protein after heating vs DMSO (PISA); higher = thermal stabilisation; K562 cells, 10 uM, 30 min; active = over 0.2 and 3.5 SD of the protein, either way, in both replicates (recomputed)
saracatinib = compound: CN1CCN(CCOc2cc(OC3CCOCC3)c3c(Nc4c(Cl)ccc5c4OCO5)ncnc3c2)CC1 [saracatinib]
Outline: (§1)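 For each measurement, 10 μM compound was applied for 30 min to K562 cells at 2×10^6 cells/mL. Aliquots were heated for 3 min across 48°C-58°C, pooled, and extracted in PBS with 0.5% NP-40 at 4°C; the supernatant after 21,000xg for 90 min was soluble protein. This was quantified by TMTpro 16plex LC-MS/MS with channel sums equalised, and thermal stability was reported relative to control samples from duplicates, on a log2 fold-change scale.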

sotrastaurin = compound: CN1CCN(c2nc(C3=C(c4c[nH]c5ccccc45)C(=O)NC3=O)c3ccccc3n2)CC1 [sotrastaurin]
Outline: as §1

alvocidib = compound: CN1CC[C@H](c2c(O)cc(O)c3c(=O)cc(-c4ccccc4Cl)oc23)[C@H](O)C1 [alvocidib]
Outline: as §1

Tubastatin A = compound: CN1CCc2c(c3ccccc3n2Cc2ccc(C(=O)NO)cc2)C1 [Tubastatin A]
Outline: as §1

[1] = compound: CNC(=O)C1=CC=CC=C1NC2=NC(=NC=C2Cl)NC3=C(C=C(C=C3)N4CCOCC4)OC
Outline: as §1

defactinib = compound: CNC(=O)c1ccc(Nc2ncc(C(F)(F)F)c(NCc3nccnc3N(C)S(C)(=O)=O)n2)cc1 [defactinib]
Outline: as §1

rucaparib = compound: CNCc1ccc(-c2[nH]c3cc(F)cc4c3c2CCNC4=O)cc1 [rucaparib]
Outline: as §1

[2] = compound: CNc1nc(-c2ccc3c(N)n[nH]c3c2)cc(N2C[C@@H](C(=O)NC3CCCCC3)CC[C@H]2C)n1
Outline: as §1

encorafenib = compound: COC(=O)N[C@@H](C)CNc1nccc(-c2cn(C(C)C)nc2-c2cc(Cl)cc(NS(C)(=O)=O)c2F)n1 [encorafenib]
Outline: as §1

[3] = compound: COC(=O)[C@H](CCSC)NC(=O)C1=C(C=C(C=C1)NC[C@H](CS)N)C2=CC=CC=C2
Outline: as §1

[4] = compound: COC1=CC=C(C=C1)CN2C=CC3=C2C=C(C=C3)C(=O)NO
Outline: as §1

filanesib = compound: CON(C)C(=O)N1N=C(c2cc(F)ccc2F)S[C@@]1(CCCN)c1ccccc1 [filanesib]
Outline: as §1

zotarolimus = compound: CO[C@H]1C[C@@H]2CC[C@@H](C)[C@@](O)(O2)C(=O)C(=O)N2CCCC[C@H]2C(=O)O[C@H]([C@H](C)C[C@@H]2CC[C@H](n3cnnn3)[C@H](OC)C2)CC(=O)[C@H](C)/C=C(\C)[C@@H](O)[C@@H](OC)C(=O)[C@H](C)C[C@H](C)/C=C/C=C/C=C/1C [zotarolimus]
Outline: as §1

idasanutlin = compound: COc1cc(C(=O)O)ccc1NC(=O)[C@@H]1N[C@@H](CC(C)(C)C)[C@](C#N)(c2ccc(Cl)cc2F)[C@H]1c1cccc(Cl)c1F [idasanutlin]
Outline: as §1

alisertib = compound: COc1cc(Nc2ncc3c(n2)-c2ccc(Cl)cc2C(c2c(F)cccc2OC)=NC3)ccc1C(=O)O [alisertib]
Outline: as §1

[5] = compound: COc1cc2nc(-c3cc(F)ccc3O)nc(N[C@@H]3CNC[C@H]3C(C)(C)O)c2cc1OC
Outline: as §1

gefitinib = compound: COc1cc2ncnc(Nc3ccc(F)c(Cl)c3)c2cc1OCCCN1CCOCC1 [gefitinib]
Outline: as §1

[6] = compound: COc1cccc2cc(-c3nc([C@H]4CC[C@H](C(=O)O)CC4)n4ncnc(N)c34)[nH]c12
Outline: as §1

lapatinib = compound: CS(=O)(=O)CCNCc1ccc(-c2ccc3ncnc(Nc4ccc(OCc5cccc(F)c5)c(Cl)c4)c3c2)o1 [lapatinib]
Outline: as §1

pictilisib = compound: CS(=O)(=O)N1CCN(Cc2cc3nc(-c4cccc5[nH]ncc45)nc(N4CCOCC4)c3s2)CC1 [pictilisib]
Outline: as §1

Measured: log2 fold change

KIF11 (UniProt P52732)
active: filanesib 1.1
inactive: saracatinib -0.059 | sotrastaurin -0.2 | alvocidib 0.041 | Tubastatin A 0.05 | [1] 0.275 | defactinib 0.017 | rucaparib 0.183 | [2] 0.088 | encorafenib 0.174 | [3] -0.055 | [4] -0.004 | zotarolimus 0.074 | idasanutlin 0.026 | alisertib 0.011 | [5] 0.043 | gefitinib -0.002 | [6] -0.063 | lapatinib -0.018 | pictilisib 0.046

ITPRIP (UniProt Q8IWB1)
UniProt Q8IWB1, sequence (Q8IWB1 whole entry, looked up): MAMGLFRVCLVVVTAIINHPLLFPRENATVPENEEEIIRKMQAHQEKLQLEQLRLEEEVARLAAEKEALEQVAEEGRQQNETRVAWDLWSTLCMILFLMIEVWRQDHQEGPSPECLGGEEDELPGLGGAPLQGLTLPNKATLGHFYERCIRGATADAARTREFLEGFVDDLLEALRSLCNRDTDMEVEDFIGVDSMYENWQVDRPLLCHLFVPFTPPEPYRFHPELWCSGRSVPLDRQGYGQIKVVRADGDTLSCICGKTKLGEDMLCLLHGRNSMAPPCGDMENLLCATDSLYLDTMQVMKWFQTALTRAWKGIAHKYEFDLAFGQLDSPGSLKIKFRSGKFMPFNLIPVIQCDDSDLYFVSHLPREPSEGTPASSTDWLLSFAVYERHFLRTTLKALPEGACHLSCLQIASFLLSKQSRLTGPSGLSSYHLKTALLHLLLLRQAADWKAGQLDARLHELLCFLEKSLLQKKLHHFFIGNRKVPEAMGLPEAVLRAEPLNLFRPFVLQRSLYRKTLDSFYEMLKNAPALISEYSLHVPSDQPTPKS
inactive: saracatinib -0.028 | sotrastaurin 0.016 | alvocidib -0.116 | Tubastatin A 0.034 | [1] 0.011 | defactinib -0.037 | rucaparib 0.034 | [2] -0.084 | encorafenib -0.009 | [3] 0.013 | [4] -0.042 | filanesib -0.022 | zotarolimus -0.024 | idasanutlin 0.014 | alisertib 0.012 | [5] -0.021 | gefitinib 0.018 | [6] -0.043 | lapatinib -0.038 | pictilisib 0.049

MAP2K2 (UniProt P36507)
UniProt P36507, sequence (P36507 whole entry, looked up): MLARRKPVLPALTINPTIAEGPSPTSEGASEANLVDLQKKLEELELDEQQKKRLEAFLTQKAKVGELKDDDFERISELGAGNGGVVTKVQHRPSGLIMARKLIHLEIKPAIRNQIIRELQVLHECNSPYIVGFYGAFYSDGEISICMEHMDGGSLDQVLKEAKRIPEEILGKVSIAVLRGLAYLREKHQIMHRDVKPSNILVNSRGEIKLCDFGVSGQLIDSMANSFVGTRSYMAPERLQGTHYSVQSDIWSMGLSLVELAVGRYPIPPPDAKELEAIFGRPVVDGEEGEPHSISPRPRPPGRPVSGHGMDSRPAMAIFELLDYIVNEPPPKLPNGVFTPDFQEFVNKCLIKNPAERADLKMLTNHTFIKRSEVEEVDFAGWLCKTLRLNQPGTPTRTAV
inactive: saracatinib 0.012 | sotrastaurin -0.037 | alvocidib -0.024 | Tubastatin A 0.01 | [1] -0.138 | defactinib -0.056 | rucaparib -0.039 | [2] -0.021 | encorafenib -0.074 | [3] 0.001 | [4] -0.014 | filanesib -0.061 | zotarolimus 0.018 | idasanutlin 0 | alisertib -0.103 | [5] -0.011 | gefitinib -0.011 | [6] 0.007 | lapatinib -0.069 | pictilisib -0.023

MAPKAPK3 (UniProt Q16644)
UniProt Q16644, sequence (Q16644 whole entry, looked up): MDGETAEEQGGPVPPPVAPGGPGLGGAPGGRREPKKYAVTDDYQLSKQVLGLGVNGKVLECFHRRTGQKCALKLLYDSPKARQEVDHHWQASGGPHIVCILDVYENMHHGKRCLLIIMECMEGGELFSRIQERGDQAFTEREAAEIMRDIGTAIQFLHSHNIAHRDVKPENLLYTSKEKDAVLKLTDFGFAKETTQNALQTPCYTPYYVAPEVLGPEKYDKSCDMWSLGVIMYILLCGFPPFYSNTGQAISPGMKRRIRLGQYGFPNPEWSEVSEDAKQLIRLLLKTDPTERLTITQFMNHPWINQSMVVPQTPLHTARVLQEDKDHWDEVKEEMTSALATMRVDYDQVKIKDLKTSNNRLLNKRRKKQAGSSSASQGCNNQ
inactive: saracatinib 0.134 | sotrastaurin -0.117 | alvocidib 0.011 | Tubastatin A -0.077 | [1] 0.117 | defactinib -0.051 | rucaparib -0.023 | [2] 0.011 | encorafenib 0.106 | [3] -0.01 | [4] -0.146 | filanesib 0 | zotarolimus -0.034 | idasanutlin -0.088 | alisertib 0.018 | [5] 0.037 | gefitinib 0.27 | [6] 0.01 | lapatinib -0.065 | pictilisib 0.039

LAMP2 (UniProt P13473)
inactive: saracatinib 0.078 | sotrastaurin 0.123 | alvocidib 0.056 | Tubastatin A -0.061 | [1] 0.105 | defactinib -0.047 | rucaparib -0.055 | [2] -0.088 | encorafenib -0.026 | [3] 0.062 | [4] -0.125 | filanesib -0.058 | zotarolimus -0.022 | idasanutlin -0.005 | alisertib -0.006 | [5] -0.012 | gefitinib 0.005 | [6] 0.084 | lapatinib -0.079 | pictilisib 0.046

IGFBP4 (UniProt P22692)
UniProt P22692, sequence (P22692 whole entry, looked up): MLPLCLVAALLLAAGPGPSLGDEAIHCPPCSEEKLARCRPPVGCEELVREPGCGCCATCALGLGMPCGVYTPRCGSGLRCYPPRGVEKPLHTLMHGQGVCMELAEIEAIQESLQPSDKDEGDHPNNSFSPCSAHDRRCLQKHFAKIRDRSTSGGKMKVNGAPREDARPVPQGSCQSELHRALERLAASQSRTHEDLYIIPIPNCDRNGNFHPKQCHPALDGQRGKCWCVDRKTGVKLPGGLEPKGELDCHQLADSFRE
inactive: saracatinib 0.004 | sotrastaurin 0.114 | alvocidib 0.063 | Tubastatin A -0.034 | [1] -0.044 | defactinib 0.036 | rucaparib 0.007 | [2] -0.019 | encorafenib -0.034 | [3] 0.014 | [4] -0.075 | filanesib 0.012 | zotarolimus -0.31 | alisertib 0.009 | [5] -0.024 | gefitinib -0.107 | [6] 0.179 | lapatinib -0.036 | pictilisib -0.022
active: idasanutlin 0.392

MCU (UniProt Q8NE86)
UniProt Q8NE86, sequence (Q8NE86 whole entry, looked up): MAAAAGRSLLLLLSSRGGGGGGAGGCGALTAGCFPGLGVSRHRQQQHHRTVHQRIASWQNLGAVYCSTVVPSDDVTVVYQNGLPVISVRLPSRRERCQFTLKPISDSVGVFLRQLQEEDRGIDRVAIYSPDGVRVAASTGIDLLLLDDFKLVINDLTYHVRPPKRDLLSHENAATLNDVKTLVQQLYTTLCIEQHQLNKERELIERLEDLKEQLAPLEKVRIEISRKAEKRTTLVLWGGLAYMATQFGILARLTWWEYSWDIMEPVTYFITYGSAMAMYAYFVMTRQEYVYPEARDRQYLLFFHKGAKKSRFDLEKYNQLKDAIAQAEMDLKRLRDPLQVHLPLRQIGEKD
inactive: saracatinib 0.039 | sotrastaurin -0.028 | alvocidib -0.08 | Tubastatin A 0.036 | [1] 0.013 | defactinib -0.043 | rucaparib -0.032 | [2] -0.014 | encorafenib -0.017 | [3] -0.032 | [4] -0.056 | filanesib -0.152 | zotarolimus 0.164 | idasanutlin -0.091 | alisertib -0.053 | [5] -0.053 | gefitinib -0.049 | [6] 0.054 | lapatinib -0.099 | pictilisib 0.09

METAP1D (UniProt Q6UB28)
UniProt Q6UB28, sequence (Q6UB28 whole entry, looked up): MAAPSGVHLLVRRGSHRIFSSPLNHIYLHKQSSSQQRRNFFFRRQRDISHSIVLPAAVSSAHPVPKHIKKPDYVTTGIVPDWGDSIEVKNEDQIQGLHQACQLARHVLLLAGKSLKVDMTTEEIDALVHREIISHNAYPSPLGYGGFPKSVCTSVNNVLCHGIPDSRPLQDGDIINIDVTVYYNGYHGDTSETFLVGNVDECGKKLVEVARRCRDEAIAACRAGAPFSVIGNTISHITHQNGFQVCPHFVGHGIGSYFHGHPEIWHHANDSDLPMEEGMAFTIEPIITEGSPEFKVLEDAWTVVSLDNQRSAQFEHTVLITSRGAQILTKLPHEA
active: [4] 0.342
inactive: saracatinib 0.088 | sotrastaurin -0.042 | alvocidib -0.086 | Tubastatin A -0.181 | [1] 0.036 | defactinib 0.013 | rucaparib -0.074 | [2] 0.04 | encorafenib 0.006 | [3] 0.006 | filanesib -0.097 | zotarolimus 0.054 | idasanutlin 0.079 | alisertib -0.085 | [5] 0.021 | gefitinib -0.029 | [6] -0.035 | lapatinib -0.062

KPNA4 (UniProt O00629)
inactive: saracatinib 0.013 | sotrastaurin 0.032 | alvocidib -0.085 | Tubastatin A -0.017 | [1] -0.052 | defactinib -0.095 | rucaparib -0.117 | [2] 0 | encorafenib 0.016 | [3] 0.015 | [4] 0.017 | filanesib -0.028 | zotarolimus 0.015 | idasanutlin -0.068 | alisertib -0.026 | [5] -0.091 | gefitinib 0.041 | [6] 0.044 | lapatinib -0.017 | pictilisib -0.025

KNTC1 (UniProt P50748)
inactive: saracatinib -0.034 | sotrastaurin -0.051 | alvocidib 0.013 | Tubastatin A 0.018 | [1] 0.033 | defactinib -0.044 | rucaparib 0.021 | [2] -0.076 | encorafenib 0.077 | [3] -0.041 | [4] 0.03 | filanesib -0.008 | zotarolimus 0 | idasanutlin -0.082 | alisertib -0.035 | [5] 0.036 | gefitinib 0.175 | [6] -0.037 | lapatinib 0.008 | pictilisib 0.007

MICU2 (UniProt Q8IYU8)
inactive: saracatinib 0 | sotrastaurin -0.001 | alvocidib 0.048 | Tubastatin A 0.057 | [1] -0.03 | defactinib -0.014 | rucaparib 0.102 | [2] -0.021 | encorafenib 0.073 | [3] -0.044 | [4] 0.067 | filanesib -0.089 | zotarolimus -0.142 | idasanutlin 0.022 | alisertib -0.067 | [5] -0.21 | gefitinib 0.038 | [6] -0.031 | lapatinib -0.031 | pictilisib 0.005

MIA2 (UniProt Q96PC5)
UniProt Q96PC5, sequence (Q96PC5 whole entry, looked up): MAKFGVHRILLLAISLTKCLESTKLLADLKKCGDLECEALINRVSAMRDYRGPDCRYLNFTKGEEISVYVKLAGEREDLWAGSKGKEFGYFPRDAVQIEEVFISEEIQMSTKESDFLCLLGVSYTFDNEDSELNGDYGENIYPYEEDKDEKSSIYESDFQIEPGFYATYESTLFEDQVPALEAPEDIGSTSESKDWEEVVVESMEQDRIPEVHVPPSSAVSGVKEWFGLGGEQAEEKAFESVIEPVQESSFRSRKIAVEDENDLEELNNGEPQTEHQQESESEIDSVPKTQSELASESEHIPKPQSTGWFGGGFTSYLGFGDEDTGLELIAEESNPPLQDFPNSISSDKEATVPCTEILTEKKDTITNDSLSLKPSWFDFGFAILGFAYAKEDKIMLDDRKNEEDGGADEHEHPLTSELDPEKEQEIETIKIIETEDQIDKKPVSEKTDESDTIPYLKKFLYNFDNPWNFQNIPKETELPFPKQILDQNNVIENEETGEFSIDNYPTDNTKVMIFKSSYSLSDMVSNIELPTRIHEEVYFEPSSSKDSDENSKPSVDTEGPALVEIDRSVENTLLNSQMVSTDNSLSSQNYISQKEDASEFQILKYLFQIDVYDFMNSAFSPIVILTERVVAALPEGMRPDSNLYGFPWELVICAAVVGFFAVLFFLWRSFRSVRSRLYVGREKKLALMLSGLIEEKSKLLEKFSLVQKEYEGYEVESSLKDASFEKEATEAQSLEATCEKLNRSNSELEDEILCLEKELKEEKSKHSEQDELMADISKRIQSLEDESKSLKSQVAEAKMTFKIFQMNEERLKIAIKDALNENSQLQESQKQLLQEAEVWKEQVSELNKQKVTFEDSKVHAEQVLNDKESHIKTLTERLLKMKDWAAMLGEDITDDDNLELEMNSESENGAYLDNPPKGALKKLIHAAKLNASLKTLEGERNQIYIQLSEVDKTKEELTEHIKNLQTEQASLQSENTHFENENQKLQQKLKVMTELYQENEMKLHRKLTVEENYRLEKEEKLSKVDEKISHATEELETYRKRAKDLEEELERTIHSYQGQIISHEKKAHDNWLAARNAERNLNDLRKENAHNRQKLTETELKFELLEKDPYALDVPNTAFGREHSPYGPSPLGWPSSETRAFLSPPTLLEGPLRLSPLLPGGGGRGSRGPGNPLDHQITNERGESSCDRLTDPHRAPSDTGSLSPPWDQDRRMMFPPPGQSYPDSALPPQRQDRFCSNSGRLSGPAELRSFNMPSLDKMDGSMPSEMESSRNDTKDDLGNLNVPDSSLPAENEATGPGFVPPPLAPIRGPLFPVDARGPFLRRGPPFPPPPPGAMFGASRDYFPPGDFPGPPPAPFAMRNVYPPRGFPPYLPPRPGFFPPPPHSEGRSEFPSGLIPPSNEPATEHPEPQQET
inactive: saracatinib 0.003 | sotrastaurin -0.106 | alvocidib -0.052 | Tubastatin A -0.013 | [1] 0.021 | defactinib -0.085 | rucaparib 0.074 | [2] -0.001 | encorafenib 0.07 | [3] 0.037 | [4] -0.017 | filanesib 0.121 | zotarolimus 0.037 | idasanutlin -0.017 | alisertib 0.069 | [5] 0.027 | gefitinib 0.034 | [6] -0.109 | lapatinib 0.029 | pictilisib -0.019

LYPLA2 (UniProt O95372)
UniProt O95372, sequence (O95372 whole entry, looked up): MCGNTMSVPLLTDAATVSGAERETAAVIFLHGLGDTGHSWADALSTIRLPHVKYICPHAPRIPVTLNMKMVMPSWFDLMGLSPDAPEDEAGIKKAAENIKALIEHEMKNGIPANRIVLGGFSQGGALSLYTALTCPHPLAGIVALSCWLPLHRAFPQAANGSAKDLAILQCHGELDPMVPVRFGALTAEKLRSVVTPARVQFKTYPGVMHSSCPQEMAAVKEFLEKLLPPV
inactive: saracatinib -0.063 | sotrastaurin -0.039 | alvocidib -0.126 | Tubastatin A 0.018 | [1] 0.007 | defactinib -0.09 | rucaparib -0.041 | [2] -0.01 | encorafenib -0.031 | [3] 0.087 | [4] 0.188 | filanesib 0.014 | zotarolimus 0.002 | idasanutlin 0.027 | alisertib 0.121 | [5] -0.23 | gefitinib 0.047 | [6] 0.044 | lapatinib -0.048 | pictilisib -0.026

MAGOHB (UniProt Q96A72)
inactive: saracatinib -0.047 | sotrastaurin -0.009 | alvocidib 0.03 | Tubastatin A 0.014 | [1] -0.007 | defactinib -0.003 | rucaparib -0.021 | [2] 0.022 | encorafenib 0.019 | [3] -0.071 | [4] -0.012 | filanesib 0.018 | zotarolimus 0.054 | idasanutlin -0.027 | alisertib 0.011 | [5] 0.144 | gefitinib 0 | [6] 0.024 | lapatinib -0.018 | pictilisib 0.005

LMBRD2 (UniProt Q68DH5)
UniProt Q68DH5, sequence (Q68DH5 whole entry, looked up): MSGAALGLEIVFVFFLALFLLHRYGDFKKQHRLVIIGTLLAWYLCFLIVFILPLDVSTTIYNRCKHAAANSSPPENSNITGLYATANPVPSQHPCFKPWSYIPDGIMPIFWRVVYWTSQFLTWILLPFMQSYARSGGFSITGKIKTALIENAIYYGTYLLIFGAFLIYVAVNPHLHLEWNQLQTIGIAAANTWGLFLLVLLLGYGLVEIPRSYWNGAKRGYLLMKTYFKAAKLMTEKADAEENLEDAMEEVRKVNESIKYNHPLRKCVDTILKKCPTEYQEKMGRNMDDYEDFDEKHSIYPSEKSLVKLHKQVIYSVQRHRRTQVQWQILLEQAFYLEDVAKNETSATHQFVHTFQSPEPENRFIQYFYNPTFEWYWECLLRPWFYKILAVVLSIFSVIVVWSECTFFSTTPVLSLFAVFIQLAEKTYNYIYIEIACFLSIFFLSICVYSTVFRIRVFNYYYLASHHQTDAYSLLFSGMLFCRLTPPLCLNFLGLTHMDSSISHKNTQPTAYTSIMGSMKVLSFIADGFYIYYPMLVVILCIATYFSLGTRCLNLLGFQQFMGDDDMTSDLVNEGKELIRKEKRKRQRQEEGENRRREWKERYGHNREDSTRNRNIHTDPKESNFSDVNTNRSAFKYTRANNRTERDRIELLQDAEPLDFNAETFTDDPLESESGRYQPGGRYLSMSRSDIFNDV
inactive: saracatinib 0.04 | sotrastaurin 0.02 | alvocidib -0.041 | Tubastatin A -0.032 | [1] -0.014 | defactinib -0.01 | rucaparib 0.003 | [2] -0.037 | encorafenib 0.021 | [3] -0.021 | [4] -0.031 | filanesib -0.095 | zotarolimus 0.108 | idasanutlin -0.012 | alisertib -0.035 | [5] 0.025 | gefitinib 0.082 | [6] -0.021 | lapatinib 0.026 | pictilisib 0.057

KCTD2 (UniProt Q14681)
UniProt Q14681, sequence (Q14681 whole entry, looked up): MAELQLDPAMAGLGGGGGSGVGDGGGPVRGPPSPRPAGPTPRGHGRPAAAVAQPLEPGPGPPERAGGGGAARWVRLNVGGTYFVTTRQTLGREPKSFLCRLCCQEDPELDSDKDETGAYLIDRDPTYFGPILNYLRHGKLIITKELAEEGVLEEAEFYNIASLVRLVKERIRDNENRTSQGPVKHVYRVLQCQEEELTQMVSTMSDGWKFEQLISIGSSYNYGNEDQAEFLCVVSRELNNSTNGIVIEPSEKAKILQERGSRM
inactive: saracatinib -0.276 | sotrastaurin 0.226 | alvocidib 0.188 | Tubastatin A 0.015 | [1] -0.076 | defactinib 0.038 | rucaparib 0.066 | [2] -0.243 | encorafenib -0.128 | [3] 0.082 | [4] 0.068 | filanesib 0.154 | zotarolimus -0.148 | idasanutlin 0.116 | alisertib -0.012 | [5] 0.402 | gefitinib 0.025 | [6] 0.154 | lapatinib -0.413 | pictilisib 0.426
